Assay [1] can be described thus: NCI Yeast Anticancer Drug Screen. Data for the rad50 strain (AID 155).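 Also: 0% = growth of vehicle-only cultures of the same strain.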 Conditions: S. cerevisiae rad50 strain growth inhibition, stronger effect = higher value. The method, boiled down:
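Growth of the mutant yeast was measured after compound exposure and referenced to vehicle-treated cultures.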

Assay [2] in a line: NCI Yeast Anticancer Drug Screen. Data for the mec2-1 strain (AID 157). The note with it: S. cerevisiae mec2-1 strain, stronger effect = higher value. The method, boiled down: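 Strain: mec2-1 (DNA repair/cell cycle alteration). Compound exposure, then growth measured; inhibition expressed relative to vehicle.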
Assay [3] in a line: NCI Yeast Anticancer Drug Screen. Data for the sgs1 mgt1 strain (AID 161).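 Also: 0% = growth of cultures given vehicle only.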 Conditions: S. cerevisiae sgs1 mgt1 strain, stronger effect = higher value. The method, boiled down:
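Test agents were incubated with a DNA-repair-mutant yeast strain. Growth was then read and compared against vehicle-treated controls.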

Assay [4] can be described thus: NCI Yeast Anticancer Drug Screen. Data for the cln2 rad14 strain (AID 165).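 Also: 0% = growth equal to vehicle treated cultures.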 Conditions: S. cerevisiae cln2 rad14 strain, stronger effect = higher value. The essentials:
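Compounds are applied to the cln2 rad14 yeast strain, and growth is then compared with that of vehicle-treated cultures to give inhibition.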

Assay [5] in a line: NCI Yeast Anticancer Drug Screen. Data for the bub3 strain (AID 167). The note with it: S. cerevisiae bub3 mutant strain, stronger effect = higher value. The essentials: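 Whole-cell yeast assay. The mutant strain was incubated with compounds, and growth inhibition was determined by comparison with vehicle-treated cells.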
A short description of assay [6]: NCI Yeast Anticancer Drug Screen. Data for the mlh1 rad18 strain (AID 175). Conditions: S. cerevisiae mlh1 rad18 strain growth inhibition, stronger effect = higher value. The method, boiled down: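 Read-out is yeast growth inhibition, calculated against vehicle-only controls. The compound was applied to a strain engineered with DNA damage repair alterations.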
[7] abbreviates: at 5.0 µM (retest, dose inferred, filed as 0.5).
Where [8] appears, read: at 50.0 µM (retest, dose inferred, filed as 5.0).

The results in this text go back to PubChem BioAssay (NCI).

Compounds without any hit were thinned out: in the full panel of roughly 79,000, 15% have a hit. A number with no mark means an inactive call. Activity calls are given as the source filed them. Rule as the data show it: active = growth inhibition above about 70%; inactive = the rest.

Turning to `COC(CNS(=O)(=O)c1ccccc1)[CH2][Hg][O]C(C)=O` (configuration not stated), the growth inhibition in assay [1] (setting [7]) was 1%; in assay [1] (setting [8]), -1%; in assay [1] (at 50.0 µM), 99.5% (active); in assay [2] (setting [7]), -3%; in assay [2] (setting [8]), 13%; in assay [2] (at 50.0 µM), 98.8% (active). Besides, the growth inhibition in assay [3] (setting [7]) is -5%; in assay [3] (setting [8]), 19%; in assay [3] (at 50.0 µM), 99.2% (active); in assay [4] (setting [7]) it was -4%; in assay [4] (setting [8]), 6%; in assay [4] (at 50.0 µM) it was 99.1% (active). For the same compound, the growth inhibition in assay [5] (setting [7]) was 2%; in assay [5] (setting [8]) it was 4%; in assay [5] (at 50.0 µM), 99.2% (active); in assay [6] (setting [7]) it was -2%; in assay [6] (setting [8]), 11%; in assay [6] (at 50.0 µM), 99.2% (active).

With `O=S(=O)(CCBr)CCBr`, the growth inhibition in assay [1] (setting [7]) was 51%; in assay [1] (setting [8]), 68%; in assay [1] (at 50.0 µM), 88.3% (active); in assay [2] (setting [7]), 43%; in assay [2] (setting [8]), 56%; in assay [2] (at 50.0 µM), 84.2% (active). For the same compound, the growth inhibition was 66% in assay [3] (setting [7]); 89% (active) in assay [3] (setting [8]); 88.4% (active) in assay [3] (at 50.0 µM); 92% (active) in assay [4] (setting [7]); 93% (active) in assay [4] (setting [8]); 41.9% in assay [4] (at 50.0 µM). Also, the growth inhibition in assay [5] (setting [7]) is 80% (active); in assay [5] (setting [8]), 94% (active); in assay [5] (at 50.0 µM) it was 83.2% (active); in assay [6] (setting [7]), 33%; in assay [6] (setting [8]), 57%; in assay [6] (at 50.0 µM), 85.2% (active).

For the compound `CCCCCCCCCCCCCC(=O)[O][Hg][c]1ccccc1`, the growth inhibition in assay [1] (setting [7]) is 99% (active); in assay [1] (setting [8]), 93% (active); in assay [1] (at 50.0 µM), 99.5% (active); in assay [2] (setting [7]) it was 100% (active); in assay [2] (setting [8]), 99% (active); in assay [2] (at 50.0 µM), 99.6% (active). The growth inhibition is 100% (active) in assay [3] (setting [7]); 99% (active) in assay [3] (setting [8]); 99.6% (active) in assay [3] (at 50.0 µM); 99% (active) in assay [4] (setting [7]); 98% (active) in assay [4] (setting [8]); 99.6% (active) in assay [4] (at 50.0 µM). The growth inhibition in assay [5] (setting [7]) is 99% (active); in assay [5] (setting [8]), 99% (active); in assay [5] (at 50.0 µM) it was 99.5% (active); in assay [6] (setting [7]) it was 99% (active); in assay [6] (setting [8]), 99% (active); in assay [6] (at 50.0 µM), 99.6% (active).

Consider `CC1=NNC(=O)C1(Br)Br`, for which the growth inhibition was -2% in assay [1] (setting [7]); 21% in assay [1] (setting [8]); 8.7% in assay [1] (at 50.0 µM); -3% in assay [2] (setting [7]); 9% in assay [2] (setting [8]); 11.9% in assay [2] (at 50.0 µM). Besides, the growth inhibition is 2% in assay [3] (setting [7]); 16% in assay [3] (setting [8]); 14.2% in assay [3] (at 50.0 µM); 13% in assay [4] (setting [7]); 31% in assay [4] (setting [8]); 69.6% in assay [4] (at 50.0 µM). In addition, the growth inhibition in assay [5] (setting [7]) was 1%; in assay [5] (setting [8]) it was 75% (active); in assay [5] (at 50.0 µM), 43.1%; in assay [6] (setting [7]), -13%; in assay [6] (setting [8]), -2%; in assay [6] (at 50.0 µM) it was -23.8%.

On to `Cl[C](Cl)(Cl)[Hg][C](Cl)(Cl)Cl`, for which the growth inhibition in assay [1] (setting [7]) was 80% (active); in assay [1] (setting [8]) it was 96% (active); in assay [1] (at 50.0 µM), 89.8% (active); in assay [2] (setting [7]) it was 90% (active); in assay [2] (setting [8]) it was 94% (active); in assay [2] (at 50.0 µM), 92.7% (active). The growth inhibition is 100% (active) in assay [3] (setting [7]); 100% (active) in assay [3] (setting [8]); 92.8% (active) in assay [3] (at 50.0 µM); 99% (active) in assay [4] (setting [7]); 99% (active) in assay [4] (setting [8]); 91.5% (active) in assay [4] (at 50.0 µM). The growth inhibition in assay [5] (setting [7]) is 100% (active); in assay [5] (setting [8]), 97% (active); in assay [5] (at 50.0 µM), 91.3% (active); in assay [6] (setting [7]), 78% (active); in assay [6] (setting [8]) it was 95% (active); in assay [6] (at 50.0 µM), 90.2% (active).

Consider `COC(=O)[C@]1(C)CCC[C@]2(C)[C@H]3CC4OO[C@@]3(CC[C@H]21)[C@H]1O[C@@]41C(C)C`, for which the growth inhibition was 98% (active) in assay [1] (setting [7]); 99% (active) in assay [1] (setting [8]); 92.5% (active) in assay [1] (at 50.0 µM); 99% (active) in assay [2] (setting [7]); 99% (active) in assay [2] (setting [8]); 93.4% (active) in assay [2] (at 50.0 µM). The growth inhibition in assay [3] (setting [7]) was 99% (active); in assay [3] (setting [8]), 100% (active); in assay [3] (at 50.0 µM) it was 93.7% (active); in assay [4] (setting [7]) it was 92% (active); in assay [4] (setting [8]), 99% (active); in assay [4] (at 50.0 µM) it was 92.2% (active). The growth inhibition is 98% (active) in assay [5] (setting [7]); 99% (active) in assay [5] (setting [8]); 91.8% (active) in assay [5] (at 50.0 µM); 98% (active) in assay [6] (setting [7]); 99% (active) in assay [6] (setting [8]); 92.3% (active) in assay [6] (at 50.0 µM).

With `[O-][n+]1onc2c1-c1nonc1CC2`, the growth inhibition was 21% in assay [1] (setting [7]); 9% in assay [1] (setting [8]); -33.5% in assay [1] (at 50.0 µM); -16% in assay [2] (setting [7]); -6% in assay [2] (setting [8]); 5.65% in assay [2] (at 50.0 µM). Further, the growth inhibition in assay [3] (setting [7]) was 4%; in assay [3] (setting [8]), 22%; in assay [3] (at 50.0 µM) it was -10.3%; in assay [4] (setting [7]), 8%; in assay [4] (setting [8]), 21%; in assay [4] (at 50.0 µM) it was 16%. For the same compound, the growth inhibition was 6% in assay [5] (setting [7]); 19% in assay [5] (setting [8]); -3.95% in assay [5] (at 50.0 µM); -2% in assay [6] (setting [7]); 11% in assay [6] (setting [8]); 1.15% in assay [6] (at 50.0 µM).

As for `CCOC(=O)C1=C(C)/C(=C/c2[n-]c(C)c(C(=O)OCC)c2C)N=C1C.CCOC(=O)C1=C(C)/C(=C/c2[n-]c(C)c(C(=O)OCC)c2C)N=C1C.[Zn+2]`, the growth inhibition was 4% in assay [1] (setting [7]); 55% in assay [1] (setting [8]); 99% (active) in assay [1] (at 50.0 µM); 2% in assay [2] (setting [7]); 47% in assay [2] (setting [8]); 99.3% (active) in assay [2] (at 50.0 µM). Also, the growth inhibition in assay [3] (setting [7]) is 2%; in assay [3] (setting [8]) it was 34%; in assay [3] (at 50.0 µM), 98.8% (active); in assay [4] (setting [7]) it was 7%; in assay [4] (setting [8]) it was 6%; in assay [4] (at 50.0 µM), 98.2% (active). In addition, the growth inhibition is 4% in assay [5] (setting [7]); 55% in assay [5] (setting [8]); 99.4% (active) in assay [5] (at 50.0 µM); 6% in assay [6] (setting [7]); 55% in assay [6] (setting [8]); 98.2% (active) in assay [6] (at 50.0 µM).

For the compound `O=C(N/N=C(/CCN1CCCC1)CC(c1ccccc1)c1c(O)c2ccccc2oc1=O)c1ccncc1` (configuration not stated), the growth inhibition is 15% in assay [1] (setting [7]); 15% in assay [1] (setting [8]); 83.3% (active) in assay [1] (at 50.0 µM); -4% in assay [2] (setting [7]); -4% in assay [2] (setting [8]); 80% (active) in assay [2] (at 50.0 µM). For the same compound, the growth inhibition in assay [3] (setting [7]) was -1%; in assay [3] (setting [8]), -1%; in assay [3] (at 50.0 µM), 85.1% (active); in assay [4] (setting [7]), -1%; in assay [4] (setting [8]), -1%; in assay [4] (at 50.0 µM), 82.3% (active). Besides, the growth inhibition in assay [5] (setting [7]) was 0%; in assay [5] (setting [8]), 0%; in assay [5] (at 50.0 µM), 81.3% (active); in assay [6] (setting [7]) it was 14%; in assay [6] (setting [8]) it was 14%; in assay [6] (at 50.0 µM), 81.2% (active).
